# Results from PubChem BioAssay (NCATS).
# Values joined by “and” are separate entries in the source; they are usually repeats but may differ in a detail not shown here. Equal entries are not always repeated. Inconclusive results are not listed. A call without a number means that no potency is given here. Some compounds were tested as several samples or in several runs, with calls that do not always agree. Active and inactive are the calls of the source. Unless noted, the call rests on the fitted dose curve.
# Assays:
# [1] = qHTS for Inhibitors of the Functional Ribonucleoprotein Complex (vRNP) of Lassa (LASV) Arenavirus: LASV Primary Screen - GLuc reporter signal (AID 1347082; calls by dose curve; tested in HEK293 reporter line; further: nearly all actives have a fitted effect of over 60% in size)
# [2] = qHTS for Inhibitors of the Functional Ribonucleoprotein Complex (vRNP) of Lassa (LASV) Arenavirus: Viability assay - alamar blue signal for LASV Primary Screen (AID 1347083; calls by dose curve; tested in HEK293 reporter line; further: nearly all actives have a fitted effect of over 80% in size)
# [3] = qHTS for Inhibitors of the Functional Ribonucleoprotein Complex (vRNP) of Lymphocytic Choriomeningitis Arenaviruses (LCMV): Viability assay - alamar blue signal for LCMV Primary Screen (AID 1347085; calls by dose curve; tested in HEK293 reporter line; further: nearly all actives have a fitted effect of over 80% in size)
# [4] = target: Nucleoprotein (Lymphocytic choriomeningitis virus (strain Armstrong)) (UniProt P09992); test: qHTS for Inhibitors of the Functional Ribonucleoprotein Complex (vRNP) of Lymphocytic Choriomeningitis Arenaviruses (LCMV): LCMV Primary Screen - GLuc reporter signal (AID 1347086); further: nearly all actives have a fitted effect of over 70% in size
# [5] = Primary qHTS for Huh7 cytotoxicity: counterscreen for inhibitors of MERS-S pseudotyped particle cell entry (AID 1479147); settings: outcome: dose series up to 57.1 µM unless noted
# [6] = Primary qHTS for inhibitors of MERS-S pseudo-typed particle cell entry (AID 1479149); further: nearly all actives have a fitted effect of over 60% in size
# [7] = Primary qHTS for Vero E6 cytotoxicity: counterscreen for inhibitors of SARS-S pseudo-typed particle cell entry (AID 1479150); settings: outcome: dose series up to 57.1 µM unless noted
# [8] = Cytotoxicity counterscreen for inhibitors of SARS-CoV-2 cell entry (AID 1645845); further: nearly all actives have a fitted effect of over 50% in size; further: potency means the concentration at half of the fitted maximal effect
# In short: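 Counterscreen run in the same HEK293-ACE2 line as the pseudotyped-particle entry assay, without particles. Viability after 48 h at 37 C was read as ATP luminescence, scaled between cell-containing and cell-free wells.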
# [9] = Primary qHTS to identify inhibitors of SARS-CoV-2 cell entry (AID 1645846); further: nearly all actives have a fitted effect of over 45% in size
# In short: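 Data are normalized to wells receiving SARS-CoV-2-S pseudoparticles and those given bald particles. Entry signal was luciferase luminescence in stable hACE2 Expi293F cells, 48 hr post-infection, after 1 hr compound pretreatment.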
# [10] = target: Alpha-galactosidase (Coffea arabica) (UniProt Q42656); test: Counterscreen for Glucocerebrosidase Inhibitors: qHTS Assay for Coffee Bean alpha-Galactosidase at pH 4.5 (AID 957; active means well fitted curve in the direction sought with a large enough effect; an effect the other way counts as inactive or inconclusive)
# In short: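 Fluorogenic read-out: 4-methylumbelliferone at Ex 365/Em 440 nm after NaOH/glycine stop (pH 10). Enzyme 2 nM, 4-MU-alpha-galactoside 80 uM, citrate buffer pH 4.5, 20 min RT; normalized to no-enzyme and enzyme controls.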
# [11] = target: Alpha-galactosidase (Coffea arabica) (UniProt Q42656); test: Counterscreen for Glucocerebrosidase Inhibitors: qHTS Assay for Coffee Bean alpha-Galactosidase at pH 5.9 (AID 998; active means well fitted curve in the direction sought with a large enough effect; an effect the other way counts as inactive or inconclusive)
# In short: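 Enzyme 2 nM + cpd (0.7 nM–77 uM titration) + 4-MU-alpha-Gal 80 uM, pH 5.9 citrate/Tween-20, RT 20 min, NaOH/glycine stop pH 10, fluor 365/440. Normalized to no-enzyme and full-activity controls; Hill-fit AC50.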
# [12] = Validation screen for inhibitors of Lassa infection (AID 463096); further: potency means the concentration at half of the fitted maximal effect
# [13] = Inducers of the Endoplasmic Reticulum Stress Response (ERSR) in human glioma: Validation (AID 504836; active means well fitted curve in the direction sought with a large enough effect; an effect the other way counts as inactive or inconclusive)
# In short: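 Stably transfected U87-MG glioma cells carrying a GRP78-based luciferase sensor; 16 h compound incubation. Luminescence end-point read 10 min after Bright-Glo addition at room temperature.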
# [14] = Primary qHTS for inhibitors of SARS-S pseudo-typed particle cell entry (AID 1479145); further: nearly all actives have a fitted effect of over 45% in size
# [15] = Confirmatory qHTS to identify inhibitors of SARS-CoV-2 cell entry (AID 1645844); further: potency means the concentration at half of the fitted maximal effect; nearly all actives have a fitted effect of over 45% in size
# In short: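 HEK293-ACE2, overnight seeding; cpd 1 h, 37C/5% CO2; + SARS-CoV-2-S MLV PP (Wuhan-Hu-1, ΔC19); 48 h; Bright-Glo luminescence. Data normalised to S PP and bald PP wells.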
# [16] = VSVG counterscreen qHTS to identify inhibitors of SARS-CoV-2 cell entry (AID 1645847); further: potency means the concentration at half of the fitted maximal effect; nearly all actives have a fitted effect of over 65% in size
# In short: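 Counterscreen using VSV-G (not spike) pseudotyped MLV particles on ACE2-expressing Expi293F cells after 1 h compound preincubation; infection ran 48 h at 37 °C. Data normalized to VSV-G PP and bald-PP wells.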
# [17] = activity change, negative = inhibition: at 57.1 µM (top of the series) unless noted
# Alpha-galactosidase (Coffea arabica), sequence (Q42656 whole entry, looked up): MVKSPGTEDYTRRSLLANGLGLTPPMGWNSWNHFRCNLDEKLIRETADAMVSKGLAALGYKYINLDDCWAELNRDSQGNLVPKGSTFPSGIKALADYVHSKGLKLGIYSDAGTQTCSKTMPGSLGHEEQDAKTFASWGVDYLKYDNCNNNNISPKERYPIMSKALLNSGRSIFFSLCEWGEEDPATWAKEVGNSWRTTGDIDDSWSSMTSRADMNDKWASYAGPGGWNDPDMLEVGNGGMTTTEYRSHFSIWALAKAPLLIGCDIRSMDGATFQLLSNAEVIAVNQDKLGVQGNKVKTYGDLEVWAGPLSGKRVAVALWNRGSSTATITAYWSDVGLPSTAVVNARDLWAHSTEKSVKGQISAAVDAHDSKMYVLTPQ
# Nucleoprotein (Lymphocytic choriomeningitis virus (strain Armstrong)), sequence (P09992 whole entry, looked up): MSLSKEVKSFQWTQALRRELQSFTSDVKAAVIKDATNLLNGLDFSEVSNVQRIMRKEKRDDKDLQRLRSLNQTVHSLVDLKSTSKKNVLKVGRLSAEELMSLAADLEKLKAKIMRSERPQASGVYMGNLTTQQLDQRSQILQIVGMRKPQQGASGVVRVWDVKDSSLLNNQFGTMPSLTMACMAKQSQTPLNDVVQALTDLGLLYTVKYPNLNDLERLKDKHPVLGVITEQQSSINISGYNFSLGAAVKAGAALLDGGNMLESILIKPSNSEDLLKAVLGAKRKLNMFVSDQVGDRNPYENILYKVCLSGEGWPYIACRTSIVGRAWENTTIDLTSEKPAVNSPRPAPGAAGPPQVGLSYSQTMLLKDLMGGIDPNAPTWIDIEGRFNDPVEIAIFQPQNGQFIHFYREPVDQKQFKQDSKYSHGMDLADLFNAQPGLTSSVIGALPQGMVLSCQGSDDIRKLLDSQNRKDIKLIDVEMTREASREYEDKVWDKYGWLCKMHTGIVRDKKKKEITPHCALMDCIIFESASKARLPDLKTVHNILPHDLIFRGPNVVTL
SMILES,Potency [1],Potency [2],Potency [3],Potency [4],outcome [5],Potency [6],outcome [7],Potency [8],"activity change, negative = inhibition [9, 17]",outcome [10],outcome [11],Potency [12],outcome [13],Potency [14],"activity change, negative = inhibition [14]",outcome [6],"activity change, negative = inhibition ([9]; SARS-CoV-2 pseudovirus cell entry assay, luminescence, at 5.25 µM (top of the series)) [%]","activity change, negative = inhibition ([9]; SARS-CoV-2 pseudovirus cell entry assay, luminescence, at 57.1 µM (top of the series)) [%]",Potency [15],Potency [16]
CC1(C)CCC(CN2CCN(c3ccc(C(=O)NS(=O)(=O)c4ccc(NCC5CCOCC5)c([N+](=O)[O-])c4)c(Oc4cnc5[nH]ccc5c4)c3)CC2)=C(c2ccc(Cl)cc2)C1,inactive,inactive,inactive,inactive,inactive,inactive,inactive,inactive,-9.23% and -30%,,,,,,,,,,,
C[N+](C)(C)CCO,inactive,inactive,inactive,inactive,inactive [at 114 µM],inactive,inactive [at 114 µM],inactive,-23.8% [at 114 µM],inactive,inactive,inactive,inactive,inactive,,,,,,
c1cc(CN2CCCNCCNCCCNCC2)ccc1CN1CCCNCCNCCCNCC1,inactive,inactive,inactive,inactive,inactive [at 5.34 µM],,inactive [at 5.34 µM],inactive,,,,,,,-15.1% [at 5.34 µM] (inactive),inactive [at 5.34 µM],-25.3,-51.7,,
CCCCCCCC(=O)O,inactive,inactive,inactive,inactive,inactive,inactive,inactive,inactive,1.02%,,,,,inactive,,,,,,
CCCC1O[C@@H]2C[C@H]3[C@@H]4CCC5=CC(=O)C=C[C@]5(C)[C@H]4[C@@H](O)C[C@]3(C)[C@]2(C(=O)CO)O1 (stereo not given in full),inactive,inactive,inactive,inactive,inactive,inactive,inactive,inactive,-23.4%,inactive,inactive,,inactive,inactive,,,,,,
COc1ccc(/C=C/C(=O)Nc2ccccc2C(=O)O)cc1OC,inactive,inactive,inactive,inactive,inactive,inactive,inactive,17.8 µM (active) and inactive,-78.6% and -67.4%,inactive,inactive,2820 nM (active),inactive,,,,,,429 nM (active),857 nM (active)
CC(=O)Nc1cccc(-n2c(=O)n(C3CC3)c(=O)c3c(Nc4ccc(I)cc4F)n(C)c(=O)c(C)c32)c1,inactive,inactive,inactive,inactive,inactive,inactive,inactive,inactive,,,,,,,,,,,,
